The supplement of paper PMC12645437, “Orthogonal IMiD-Degron Pairs Induce Selective Protein Degradation in Cells” (ACS Chemical Biology, 2025)
In all, about 8,300 sequences were measured (“log2 fold change of degron read counts, EGFP-low vs EGFP+ sorted cells (limma voom), compound-induced degradation”: median about -1.1, highest 2% from about 3.2 on). This is one part of a sample in which the highest values are shown more often than they occur.

T1: CRBN, Q96SW2
T1 chain: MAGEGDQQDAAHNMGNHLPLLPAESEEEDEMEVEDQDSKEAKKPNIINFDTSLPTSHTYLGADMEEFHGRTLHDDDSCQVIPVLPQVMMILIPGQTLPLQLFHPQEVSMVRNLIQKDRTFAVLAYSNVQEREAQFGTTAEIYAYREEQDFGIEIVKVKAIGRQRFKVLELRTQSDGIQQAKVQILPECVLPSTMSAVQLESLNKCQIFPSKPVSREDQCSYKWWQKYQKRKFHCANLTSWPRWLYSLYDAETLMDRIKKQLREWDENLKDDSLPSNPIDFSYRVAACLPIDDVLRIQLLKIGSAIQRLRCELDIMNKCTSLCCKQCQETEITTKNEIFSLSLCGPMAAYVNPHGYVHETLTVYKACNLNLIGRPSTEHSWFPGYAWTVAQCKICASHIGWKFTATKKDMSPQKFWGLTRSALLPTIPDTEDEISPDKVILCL

B1: 46F_47S_49N_50Q_52G_53R_54C_55F_67L_, Q9UKT9 (peptide)
chain: FSCNQCGRCFTQKGNLLRHIKL
B2: 46F_47N_49P_50Q_52G_53A_54D_55F_67L_, Q9UKT9 (peptide)
chain: FNCPQCGADFTQKGNLLRHIKL
B3: 46F_47F_49N_50I_52G_53A_54E_55F_67L_, Q9UKT9 (peptide)
chain: FFCNICGAEFTQKGNLLRHIKL
B4: 46F_47S_49P_50I_52G_53H_54Q_55F_67L_, Q9UKT9 (peptide)
chain: FSCPICGHQFTQKGNLLRHIKL
B5: 46F_47S_49N_50Q_52G_53R_54D_55F_67L_, Q9UKT9 (peptide)
chain: FSCNQCGRDFTQKGNLLRHIKL
B6: 46L_47F_49N_50Q_52G_53F_54N_55C_67L_, Q9UKT9 (peptide)
chain: LFCNQCGFNCTQKGNLLRHIKL
B7: 46F_47E_49N_50Q_52G_53A_54H_55F_67L_, Q9UKT9 (peptide)
chain: FECNQCGAHFTQKGNLLRHIKL
B8: 46F_47M_49E_50I_52G_53A_54I_55F_67L_, Q9UKT9 (peptide)
chain: FMCEICGAIFTQKGNLLRHIKL
B9: 46F_47Q_49E_50I_52G_53A_54I_55F_67L_, Q9UKT9 (peptide)
chain: FQCEICGAIFTQKGNLLRHIKL
B10: 46F_47C_49E_50I_52G_53A_54I_55F_67L_, Q9UKT9 (peptide)
chain: FCCEICGAIFTQKGNLLRHIKL
B11: 46F_47I_49D_50V_52G_53A_54S_55F_67L_, Q9UKT9 (peptide)
chain: FICDVCGASFTQKGNLLRHIKL
B12: 46F_47T_49E_50V_52G_53A_54H_55F_67L_, Q9UKT9 (peptide)
chain: FTCEVCGAHFTQKGNLLRHIKL
B13: 46F_47A_49E_50V_52G_53A_54H_55F_67L_, Q9UKT9 (peptide)
chain: FACEVCGAHFTQKGNLLRHIKL
B14: 46F_47W_49E_50V_52G_53A_54H_55F_67L_, Q9UKT9 (peptide)
chain: FWCEVCGAHFTQKGNLLRHIKL
B15: 46F_47R_49E_50V_52G_53A_54H_55F_67L_, Q9UKT9 (peptide)
chain: FRCEVCGAHFTQKGNLLRHIKL
B16: 46F_47V_49E_50V_52G_53A_54H_55F_67L_, Q9UKT9 (peptide)
chain: FVCEVCGAHFTQKGNLLRHIKL
B17: 46F_47Y_49E_50V_52G_53A_54H_55F_67L_, Q9UKT9 (peptide)
chain: FYCEVCGAHFTQKGNLLRHIKL
B18: 46L_47V_49E_50I_52G_53F_54G_55C_67L_, Q9UKT9 (peptide)
chain: LVCEICGFGCTQKGNLLRHIKL
B19: 46F_47M_49P_50I_52G_53H_54Y_55F_67L_, Q9UKT9 (peptide)
chain: FMCPICGHYFTQKGNLLRHIKL
B20: 46F_47C_49D_50I_52G_53A_54P_55F_67L_, Q9UKT9 (peptide)
chain: FCCDICGAPFTQKGNLLRHIKL
B21: 46F_47Y_49D_50I_52G_53A_54P_55F_67L_, Q9UKT9 (peptide)
chain: FYCDICGAPFTQKGNLLRHIKL
B22: 46F_47V_49D_50I_52G_53A_54P_55F_67L_, Q9UKT9 (peptide)
chain: FVCDICGAPFTQKGNLLRHIKL
B23: 46F_47F_49D_50I_52G_53A_54P_55F_67L_, Q9UKT9 (peptide)
chain: FFCDICGAPFTQKGNLLRHIKL
B24: 46F_47Q_49D_50I_52G_53A_54P_55F_67L_, Q9UKT9 (peptide)
chain: FQCDICGAPFTQKGNLLRHIKL
B25: 46F_47W_49D_50I_52G_53A_54P_55F_67L_, Q9UKT9 (peptide)
chain: FWCDICGAPFTQKGNLLRHIKL
B26: 46F_47F_49D_50I_52G_53A_54D_55F_67L_, Q9UKT9 (peptide)
chain: FFCDICGADFTQKGNLLRHIKL
B27: 46F_47M_49N_50I_52G_53A_54V_55F_67L_, Q9UKT9 (peptide)
chain: FMCNICGAVFTQKGNLLRHIKL
B28: 46F_47F_49E_50I_52G_53H_54N_55F_67L_, Q9UKT9 (peptide)
chain: FFCEICGHNFTQKGNLLRHIKL

Target: T1, CRBN, Q96SW2
Assay: log2 fold change of degron read counts, EGFP-low vs EGFP+ sorted cells (limma voom), compound-induced degradation; higher = more compound-induced degradation of the degron-EGFP fusion; degrons are variants of IKZF1/3 zinc finger 2; compound dose not given here
Conditions: Jurkat, 18 h
Description: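 Pooled library of 8380 IKZF3 ZF2 degron mutants (positions 146-167 varied within the IKZF3 130-189 degron; only the varied core is printed, flanks not printed) fused to EGFP with IRES-mCherry, lentivirally expressed in Jurkat cells. mCherry+ cells were treated with one IMiD compound for 18 h (dose not stated) and FACS-sorted into EGFP-low and EGFP+ populations. Degron sequences were counted by NGS, and log2FC (EGFP-low vs EGFP+) was estimated by limma voom over 3 biological replicates.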

[1] = compound: compound 19 (5-tert-butyl-thalidomide)
[2] = compound: compound 22 (5-morpholino-thalidomide)
[3] = compound: compound 33 (diphenyl IMiD analogue)
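Further: pooled lentiviral library of zinc finger degron-EGFP fusions in mCherry-positive Jurkat cells, FACS-sorted after compound exposure, with degron abundance counted by next-generation sequencing.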

Sequence	log2 fold change of degron read counts [1]	log2 fold change of degron read counts [2]	log2 fold change of degron read counts [3]	log2 fold change of degron read counts (compound: thalidomide)
B1	-2.78	-2.88	-2.83	-2.73
B2	-3.44	-3.57	-2.75	-3.69
B3	1.77	1.94	0.373	-0.454
B4	-2.3	-3.17	-1.53	-1.82
B5	-3.12	-4.04	-2.59	-2.97
B6	-1.81	-1.88	-1.92	-1.45
B7	-2.49	-3.01	-2.49	-2.34
B8	-1.18	-0.577	2.14	0.96
B9	-0.255	3.16	2.84	3.68
B10	1.48	1.57	2.5	1.97
B11	-1.49	1.22	0.774	0.427
B12	-0.0867	0.738	1.47	2.04
B13	3.16	0.662	0.411	-0.296
B14	3.1	3.92	1.96	0.936
B15	-1.19	-1.13	0.668	0.202
B16	-0.244	1.53	1.35	1.87
B17	3.12	3.62	2.45	0.916
B18	1.26	1.94	0.702	2.41
B19	-2.08	-2.18	-1.11	-1.8
B20	2.7	2.21	0.465	0.477
B21	3.86	3.56	2.02	0.27
B22	1.63	3.29	1.93	2.61
B23	3.92	3.16	1.06	-0.36
B24	2.56	3.14	0.968	3.35
B25	2.91	2.32	1.2	-0.538
B26	-0.121	-0.935	-2.01	-2.27
B27	-1.55	-0.801	1.53	0.369
B28	-2.59	-3.18	-2.38	-2.84
